Among the test systems are K-562 leukemia; MALME-3M melanoma; MDA-MB-231 breast; RXF 393 renal; SF-268 CNS; SF-295 CNS; SF-539 CNS; M14 melanoma; HCT-15 colon; UACC-257 melanoma.
Holding throughout (assay): NCI-60 one-dose screen, 48 h (100 = growth as untreated, 0 = no growth, -100 = all killed)
What all share (settings): 10 µM

Compounds without any hit were thinned out: in the full panel of roughly 83,000, 20% have a hit.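 Interpretation: 100, growth as untreated; towards 0, rising growth inhibition; 0, no net growth; 0 to -100, cell death. Compounds scoring below 10 were considered active.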 A number with no mark means an inactive call. The source made the active and inactive calls.

Regarding `O=C1/C(=C\c2cn(C(=O)c3ccc(Cl)cc3)c3ccccc23)c2ccccc2N1C(=O)c1ccc(Cl)cc1`, the growth in the assay with K-562 leukemia is 83.9%; in the assay with MALME-3M melanoma, 126%; with MDA-MB-231 breast, 81.2%; in the assay with RXF 393 renal it was 83.3%; with SF-268 CNS, 77.6%; with SF-295 CNS, 102%. The values for the growth with SF-539 CNS, in the assay on M14 melanoma and in the assay with HCT-15 colon were 67.3%, 79.2% and 65.8%, respectively.
Consider `CC(C)=CCc1cc(O)cc2c1OC(C=C(C)C)C1=C2C(=O)C2=C(C1=O)S(=O)(=O)CCN2` (stereo not drawn), for which the growth is 5.77% (active) in the assay with K-562 leukemia; -64.7% (active) in the assay on MALME-3M melanoma; 17.5% in the assay with MDA-MB-231 breast; 73.3% with RXF 393 renal; 2.3% (active) with SF-268 CNS; 85.5% in the assay on SF-295 CNS. Moreover, the growth in the assay with SF-539 CNS is -19.2% (active); in the assay on M14 melanoma it was 27.6%; in the assay with HCT-15 colon it was 58%.
Consider `COc1ccc(-c2nc3ncccn3c2-c2nnc(-c3ccsc3C)o2)cc1`, for which the growth with K-562 leukemia was 92.2%; in the assay with MALME-3M melanoma it was 80.8%; in the assay on MDA-MB-231 breast, 80.6%; in the assay with RXF 393 renal it was 82.8%; with SF-295 CNS it was 80.3%; with SF-539 CNS, 86.4%. The growth in the assay on UACC-257 melanoma was 78.4%; in the assay on M14 melanoma it was 107%; with HCT-15 colon, 88.9%.
As to `COc1ccc2c(c1)/C(=C\c1c[nH]c3ccc(OC)cc13)C(=O)N2`, the growth with K-562 leukemia is 11.6%; in the assay with MALME-3M melanoma it was 91.8%; in the assay on MDA-MB-231 breast, 42.3%; in the assay on RXF 393 renal, 60.5%; with SF-295 CNS, 74%; in the assay on SF-539 CNS, 74.2%. Also, the growth was 68.1% in the assay with UACC-257 melanoma, 29.8% with M14 melanoma and 31.6% in the assay with HCT-15 colon.
Consider `Cc1cc(N(CCCNc2ccnc3cc(Cl)ccc23)Cc2ccc3c(c2)OCO3)nc(N2CCCCC2)n1`, for which the growth in the assay on K-562 leukemia is -45.5% (active); with MALME-3M melanoma it was -81.6% (active); in the assay on MDA-MB-231 breast it was -47.2% (active); with RXF 393 renal it was -74.5% (active); with SF-268 CNS, 3.28% (active); with SF-295 CNS, -67.6% (active). The growth in the assay on SF-539 CNS was -87.7% (active); in the assay with M14 melanoma, -86% (active); with HCT-15 colon, -78.3% (active).
On to `NC(=O)CC1(c2ccccc2)CCCCC1`, for which the growth in the assay on K-562 leukemia is 92.3%; in the assay on MALME-3M melanoma, 93.8%; in the assay with MDA-MB-231 breast it was 105%; in the assay with RXF 393 renal, 114%; in the assay with SF-268 CNS it was 98.5%; in the assay on SF-295 CNS it was 103%. Further, the figures for the growth with SF-539 CNS and in the assay on HCT-15 colon were 104% and 101%, respectively.
In the case of `CC12O[C@H](C[C@@H](O)[C@H]1O)n1c3ccccc3c3c4c(c5c6ccccc6n2c5c31)C(=O)N(CCCN)C4=O`, the growth in the assay on K-562 leukemia is 15.5%; in the assay on MALME-3M melanoma it was 33.4%; in the assay with MDA-MB-231 breast it was 41.1%; in the assay on RXF 393 renal, 26.4%; with SF-268 CNS it was 36.5%; with SF-295 CNS, 51%. Also, the growth was 39.1% in the assay on SF-539 CNS, 37.1% in the assay with M14 melanoma and 96.4% in the assay with HCT-15 colon.
For the molecule `Nc1ccc2c(c1)C1(CCC2)NC(=O)NC1=O` (stereo not drawn), the growth in the assay with K-562 leukemia is 95.8%; in the assay with MALME-3M melanoma it was 101%; with MDA-MB-231 breast, 101%; in the assay with RXF 393 renal it was 96.1%; with SF-268 CNS, 100%; in the assay with SF-295 CNS, 108%. The growth with SF-539 CNS was 93%; with HCT-15 colon, 92.7%.
On to `COc1ccc(Nc2ccnc(NCCNc3ccnc4cc(Cl)ccc34)n2)cc1`, for which the growth was 3.54% (active) in the assay with K-562 leukemia; -1.18% (active) with MALME-3M melanoma; 37.3% in the assay on MDA-MB-231 breast; 55.7% with RXF 393 renal; 54.5% in the assay on SF-268 CNS; 46.1% in the assay on SF-295 CNS. Moreover, the growth is -14.4% (active) in the assay with SF-539 CNS, -16.6% (active) with M14 melanoma and 36.8% in the assay on HCT-15 colon.
With `CCN(CC)CCNc1ccc(CO)c2oc3cc(Cl)ccc3c(=O)c12`, the growth in the assay with K-562 leukemia is 81.8%; in the assay on MALME-3M melanoma, 112%; in the assay on MDA-MB-231 breast it was 83.7%; with RXF 393 renal, 73.3%; in the assay on SF-295 CNS it was 97.9%; with SF-539 CNS, 88.8%. Moreover, the growth is -0.905% (active) with UACC-257 melanoma, 60.3% in the assay with M14 melanoma and 81% in the assay with HCT-15 colon.
Take `COc1cc(-c2nc(-c3nnc(-c4ccccc4Cl)o3)c3ccccn23)cc(OC)c1OC`: the growth with K-562 leukemia is 65.8%; with MALME-3M melanoma it was 119%; with MDA-MB-231 breast, 90.7%; in the assay on RXF 393 renal, 90.8%; in the assay with SF-295 CNS, 77.9%; with SF-539 CNS, 88.3%. The growth in the assay with UACC-257 melanoma was 91.4%; in the assay with M14 melanoma, 112%; in the assay on HCT-15 colon, 73.3%.
For the molecule `COc1cc(Nc2ccnc(NCCCNc3ccnc4cc(Cl)ccc34)n2)cc(OC)c1`, the growth in the assay with K-562 leukemia was -51.1% (active); in the assay on MALME-3M melanoma, -87.7% (active); with MDA-MB-231 breast, -54.6% (active); in the assay on RXF 393 renal it was -83.3% (active); in the assay with SF-268 CNS, -19.9% (active); in the assay with SF-295 CNS, -75.9% (active). Further, the growth in the assay with SF-539 CNS is -98.5% (active); in the assay on M14 melanoma it was -85.6% (active); with HCT-15 colon, 0.0216% (active).
`Clc1ccc2c(NCCCNc3nccc(Nc4ccc(Br)cc4)n3)ccnc2c1`: the growth was -68.8% (active) with K-562 leukemia; -83.8% (active) in the assay with MALME-3M melanoma; -90% (active) in the assay on MDA-MB-231 breast; -92.7% (active) in the assay on RXF 393 renal; -84.3% (active) in the assay with SF-268 CNS; -84.9% (active) in the assay with SF-295 CNS. The growth in the assay with SF-539 CNS is -93.1% (active); with M14 melanoma, -83.6% (active); in the assay on HCT-15 colon, -65.8% (active).
Turning to `CCCCN(CCCC)c1cc(C(=O)CCCCCN)c2ccccc2n1`, the growth in the assay on K-562 leukemia is -67.9% (active); in the assay with MALME-3M melanoma it was -74.4% (active); in the assay with MDA-MB-231 breast, 78.3%; in the assay on RXF 393 renal, 82.5%; in the assay on SF-268 CNS, -58% (active); in the assay with SF-295 CNS it was -62.3% (active). In addition, the growth in the assay on SF-539 CNS was 83.6%; in the assay on M14 melanoma it was 14.4%; in the assay with HCT-15 colon, 60.1%.
Consider `Cc1cc(N(CCCNc2ccnc3cc(Cl)ccc23)Cc2ccc3c(c2)OCO3)nc(N2CCOCC2)n1`, for which the growth in the assay with K-562 leukemia was -6.17% (active); with MALME-3M melanoma, -71.4% (active); with MDA-MB-231 breast it was 14.4%; with RXF 393 renal, -48% (active); in the assay with SF-268 CNS it was 36.6%; with SF-295 CNS, -9.78% (active). For the same molecule, the growth with SF-539 CNS was -72.9% (active); in the assay with M14 melanoma, -71.1% (active); in the assay on HCT-15 colon, 4.7% (active).

The values are drawn from PubChem BioAssay (NCI).
